# Source: the OligoGym collection
# Target: APOA4
# Test: pooled miR-30 sensor sort-seq; sequence = guide strand
# Details: shRNA
# Note: reference of the scale not given here.
row,Sequence,sensor-assay potency score (higher = more potent)
1,TCTTTCTCCTTGAAGGTGCTGA,0.0406
2,TTCTTCTGCAGGTCACCTGCGT,-0.176
3,TTCTTCATCTGGAAGGTCAGGC,0.31
4,TTTCTGGAGATGTTCCACGGCC,-0.87
5,TCCACGTTCTGGTCGATCTTGG,-1.41
6,TTCTGGTCGATCTTGGCCTTGA,-0.621

# Target: APOBEC1
# Test: as above
# Details: shRNA
row,Sequence,sensor-assay potency score (higher = more potent)
1,TAATCTGAATAGTTACTCCACT,-0.77
2,TCCACTGTTAACAAGGTCCCTG,-0.838
3,TAAAATTAACTTCCACGTGATT,-0.973
4,TACAACATCATCCACAGAGGTG,-0.853
5,TTTTTGCCTGAGCTTCGCCAGA,-1.38
6,ATAATCTGAATAGTTACTCCAC,0.108
7,TTAAACAGGGTGGAAGACTTAG,-0.633
8,TAGAATTATGCAGTGCAGCTCC,0.275
9,TTAACTTCCACGTGATTGGTGG,0.311
10,TAGAAGACGTCAAACTCCCAGG,-0.81
11,TTGATTTCGTAGAGCAGACAGG,-1.09
12,TTTAGTGGGTCATCATTGCTTG,-0.449
13,TAGAGTCACACCAGGGTGCCGA,-0.942
14,TTTCGTAGAGCAGACAGGCCTC,-0.178
15,TGAAAATCTCTTTCTGACGTAA,-0.0382
16,TTTTGTTGATCCATGTGCCAAA,-1.26
17,TTGAAATCTTTAAACAGGGTGG,0.0773
18,TTTTATAAAATTAACTTCCACG,-0.657
19,TAACAAGGTCCCTGAGACCTTG,-0.747
20,TTGCCGATTTTGTTGATCCATG,-1.51
21,TAGTTGACAAAATTCCTCCAGC,0.113
22,TTTTTATAAAATTAACTTCCAC,-0.469
23,TATAAAATTAACTTCCACGTGA,0.0953
24,AATTATGCAGTGCAGCTCCAGT,-0.901
